From PubChem BioAssay
MCF10A rereplic = A quantitative high throughput screen for small molecules that induce DNA re-replication in MCF 10a normal breast cells; MCF 10A DNA re-replication, Hoechst nuclear intensity, 48 h; Potency, µM (top dose mostly 46.1 µM), for inactives: top-dose activity, positive = re-replication, most hits filed as activators; hit rate 2.9% among 350,000; further: potency means the concentration at half of the fitted maximal effect; % of control where 0% means no effect; nearly all actives have a fitted effect of over 50% in size
TDP1 cell CPT = qHTS for Inhibitors of human tyrosyl-DNA phosphodiesterase 1 (TDP1): qHTS in cells in presence of CPT | chicken DT40 Tdp1-/-;hTDP1 cells + 20 nM CPT, ATP luminescence, 48 h | Potency, µM (titrated, usually from 46.2 µM), for inactives: at the highest dose activity change, negative = growth inhibition, usual class: inhibitors | hit rate 12% among 420,000 | AID 686979, 2013; further: potency means the concentration at half of the fitted maximal effect; on the % scale 0 is the no-effect control and ±100 the full control effect; nearly all actives have a fitted effect of over 55% in size
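Cell growth measured by CellTiter-Glo luminescence after a minimum 48 h, 37 C compound exposure with 20 nM CPT in Tdp1-knockout DT40 cells stably expressing hTDP1, seeded 400/well; qHTS titration format.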
SW480 rerep = A quantitative high throughput screen for small molecules that induce DNA re-replication in SW480 colon adenocarcinoma cells; hit rate 1.8% among 340,000; AID 624297, 2012; Potency, µM (doses to about 46.1 µM), for inactives: at the top dose re-replication activation, hits mostly activators; SW480 DNA re-replication, Hoechst DNA content imaging, 48 h; further: potency means the concentration at half of the fitted maximal effect; % of control where 0% means no effect; nearly all actives have a fitted effect of over 55% in size
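Cells (250 per well) received 23 nL compound or DMSO by pin tool and were kept 48 hr at 37 C, 5% CO2. Nuclei were then stained with Hoechst for 40 min and scanned for DNA content.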
IL1B secr inh = qHTS for Inhibitors of Inflammasome Signaling: IL-1-beta AlphaLISA Primary Screen. THP-1 LPS/ATP IL-1B secretion, AlphaLISA, 16 h; hits give low values. activity change, % at 57.5 µM. hit rate 4.7% among 360,000. AID 743279, 2014; in the data active means activity change below about -50%; inconclusive means mostly about -30% to -49%; further: on the % scale 0 is the no-effect control and ±100 the full control effect
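THP-1 cells pretreated 1 hr with compounds (up to 57.5 uM final), then stimulated with LPS (250 ng/mL final) plus ATP (1.25 mM final); secreted IL-1B measured by AlphaLISA after 16 hr, decreased signal indicating inhibition.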
Chronic BCR inh = qHTS Assay to Find Inhibitors of Chronic Active B-Cell Receptor Signaling; ABC-DLBCL IkBa-CBG/CBR reporter, luminescence ratio, 4 h; Potency, µM (highest dose often 46.1 µM), without a hit: at the top dose activity change, negative = inhibition, most hits filed as inhibitors; hit rate 0.05% among 340,000; AID 493014, 2011; active means well fitted inhibition curve with a large enough effect in the signal ratio, with a control signal flat, not every such curve was filed as active; inconclusive means small, poorly fitted or top-dose-only effect, or effect the other way, or a change in a side signal; the % refers to the signal ratio;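 further: potency means the concentration at half of the fitted maximal effect; plate controls were basal doxycycline-induced cells for no effect and cells given 10 µM MG132 for full effect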
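Doxycycline induced both beetle luciferases in TMD8 lymphoma cells; IKK-driven degradation limits the IkappaBalpha-fused green signal, while red luminescence normalises for cell number and nonspecific effects. Compounds tested up to 46 uM, 4 hrs.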
DT40 TDP1 no CPT = qHTS for Inhibitors of human tyrosyl-DNA phosphodiesterase 1 (TDP1): qHTS in cells in absence of CPT; DT40 Tdp1-/- hTDP1 cells, no CPT, ATP luminescence, 48 h; Potency, µM (titrated, usually from 46.2 µM), for inactives: at the highest dose activity change, negative = growth inhibition, usual class: inhibitors; hit rate 15% among 420,000; further: potency means the concentration at half of the fitted maximal effect; on the % scale 0 is the no-effect control and ±100 the full control effect; nearly all actives have a fitted effect of over 55% in size
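A cellular qHTS used chicken DT40 cells lacking endogenous Tdp1 but carrying stably transfected human TDP1. Compounds were applied without camptothecin, and cell growth kinetics were judged by ATP-dependent luminescence after ≥48 hr.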
* hit, by the source's call; ? = inconclusive; . = no result given; ! = not active in a repeat; [ ] = another dose, or the depositor's remark. Rows were chosen to be rich in hits. Some 19% of all compounds tested hit in one or more screens of this group. Unless noted, the call rests on the fitted dose curve; in most records, active means well fitted curve in the direction sought with a large enough effect; inconclusive means small, poorly fitted or top-dose-only effect, or another doubt; inactive means no such curve, though single readings can be large; an effect the other way counts as inactive or inconclusive.

SMILES	MCF10A rereplic	TDP1 cell CPT	SW480 rerep	IL1B secr inh	Chronic BCR inh	DT40 TDP1 no CPT
Cc1nn(C(=O)c2c(F)cccc2F)c(C)c1S(=O)(=O)N1CCCCCC1	.	-2%	.	.	.	-10%
CC(C)(C)OC(=O)N[C@H](/C=C/c1ccccc1)C(=O)OC(C)(C)C	1%	?	-6%	-6	?	?
CCc1nc2ccc(C(=O)Nc3cc(-c4ccccc4)ccc3OC)cn2c1N(C)CCCc1ccccc1	.	?	.	-8	.	?
COc1ccc(C(O)c2nc(-c3cnc4ccccc4c3)cs2)cc1 (stereo unspecified)	.	?	.	20	.	15µM*
CCOc1ccc(C(=O)OCc2cc(=O)n3nc(C4CCCCC4)sc3n2)cc1	.	?	.	.	.	16µM*
CCCS(=O)(=O)c1c(S(=O)(=O)CCC)c2cnccn2c1C(=O)c1ccc(OC)cc1	?	-10%	12%	-4	1%	?
CCCCCC(=O)Nc1ccc(-c2csc(C)n2)cc1	-33%	1%	1%	8	15%	1%
COc1cc(NC(=O)c2cc3nc(-c4ccc(C)cc4)cc(C(F)(F)F)n3n2)cc(OC)c1OC	.	?	.	.	.	7.3µM*
Nc1nc(-c2ccccn2)nc(N)c1Cc1ccccc1F	?	5.8µM*	8%	15	-2%	4.6µM*
CC(=O)O[C@@H]1[C@H]2[C@@H](C[C@@H](C)[C@@H]3CCC(=O)[C@@]13C)OC(=O)[C@@H]2C	9%	14%	-2%[9.22 µM]	23	1%	4%
C=CCn1c(=O)c(C(=O)Nc2ccccc2C)c(O)c2ccccc21	18µM*	?	4%	14	?	?
CC(C)OC(=O)c1cc(NC(=S)Nc2ccc([N+](=O)[O-])cc2)cc(C(=O)OC(C)C)c1	?	9.2µM*	?	-101*	0%	12µM*
CCCN(C(=O)CCl)C1=CCCCC1	16%	18µM*	21%	-87*	3%	13µM*
O=C(C1CCN(S(=O)(=O)Cc2ccccc2)CC1)N1CCN(c2cccc(C(F)(F)F)c2)CC1	.	-20%	.	.	.	?
Cc1ccc(CNC(=O)CSc2ccsc2[N+](=O)[O-])cc1	-25%	?	15%[1.84 µM]	?	1%	10µM*
OC(c1ccc2c(c1)CN(Cc1cccn1-c1cccnc1)CCO2)C1CCCCC1 (stereo unspecified)	.	?	.	.	.	-29%
Cc1cc(NC(=O)C(C)SCC(=O)N(Cc2ccccc2)c2ccccc2)no1 (stereo unspecified)	?	-29%	-442%	5	12%	?
O=c1c(=O)n(-c2ccccc2)ccn1Cc1c(F)cccc1Cl	.	4%	.	.	.	-16%
CCc1ccc(NC(=O)CSc2nccn(-c3ccc4c(c3)OCCO4)c2=O)cc1	?	18µM*	16%	-9	1%	?
COc1ccc(S(=O)(=O)N2CCCOC2CNC(=O)C(=O)NCc2ccccc2C)cc1 (stereo unspecified)	.	-19%	.	-18	.	-28%
CCCN1CCC(=O)N([C@H](CSc2ccccc2)Cc2ccccc2)CC1	-2%	11µM*	5%	-8	?	11µM*
CCCn1c(NC(=O)C2CCN(C(=O)c3ccccc3C)CC2)nc2ccccc21	?	16µM*	?	-27	-23%	?
Cc1cccc(NC(=O)CSc2nnc3ccc(-c4cccnc4)nn23)c1	.	-23%	.	-5	.	?
C=CCN(c1ccccc1)S(=O)(=O)c1cccc(C(=O)Nc2ncccc2C)c1	1%	-6%	-11%	7	6%	-8%
c1ccc2c(c1)[nH]c1nc(SCCN3CCOCC3)nnc12	1%	-21%	-6%	28	?	?
SMILES	MCF10A rereplic	TDP1 cell CPT	SW480 rerep	IL1B secr inh	Chronic BCR inh	DT40 TDP1 no CPT
CCn1c(SCC(=O)c2c(N)n(C)c(=O)n(C)c2=O)nnc1-c1ccccc1	.	.	.	.	-7%	.
COc1ccc2nc(NC(=O)CCc3cc(OC)c(OC)c(OC)c3)sc2c1	1%	?	9%	-63*	0%	21µM*
O=[N+]([O-])c1ccccc1-c1ccc(C(=S)N2CCCC2)o1	-22%	26µM*	8.2µM*	1	-7%	?
CCOC(=O)N1CCc2c(sc(NCc3ccc(N(C)C)cc3)c2C(=O)Nc2ccccc2OCC)C1	.	?	.	.	-3%	8.2µM*
O=C(Nc1ccc(NC(=O)c2ccco2)cc1)c1ccco1	1%	-1%	1%	-13	3%	4%
COc1ccc(C(=O)c2ccc(Cl)cc2Cl)cc1	5%	-27%	-1%	16	0%	?
CC(C)CSc1nc2ccccc2[nH]1	0.58µM*	-13%	?	-5	?	-1%
CCCn1c(N)c(N(CCOC)C(=O)c2ccc(-c3ccc(Cl)cc3)o2)c(=O)[nH]c1=O	5%	-2%	-1%	-6	-2%	-5%
COc1ccc2c(c1OC)C(=O)OC2C1c2c(cc3c(c2OC)OCO3)CCN1C (stereo unspecified)	?	?	?	-10	?	18µM*!
CCn1cc2nc(SCC(=O)Nc3ccc(C)cc3)n(Cc3ccc(C)cc3)c(=O)c2n1	.	21µM*	.	.	.	13µM*
Cc1cccc(N2CCN(Cc3nnc(-c4ccccc4C)o3)CC2C)c1 (stereo unspecified)	.	13µM*	.	.	.	?
CC(C)CN1CCC(=O)N([C@H](CO)Cc2ccccc2)CC1	-1%	8%	-11%	26	8%	-13%
COc1ccc(N2CCN(CCNC(=O)Nc3ccc(Cl)cc3)CC2)cc1	2%	?	-5%	-26	6%	?
O=C(NCc1ccncc1)c1ccc2nc(Cc3ccccc3F)oc2c1	-2%	26µM*	-2%	-7	2%	?
O=[N+]([O-])c1cccnc1SCc1ccccc1	9%	-17%	54%	0	?	7%
COc1ccc(C(O)c2nc(-c3ccc(F)c(Cl)c3)cs2)cc1 (stereo unspecified)	.	?	.	0	.	?
CCN1CCCC1Cn1cnc2c([nH]c3ccc(C)cc32)c1=O (stereo unspecified)	23%	-23%	-14%	-58*	10%	-17%
O=C(CSc1ccc([N+](=O)[O-])cc1)Nc1ccccc1N1CCOCC1	9%	?	-30%	?	-1%	21µM*
O=C(O)CCCN1C(=O)/C(=C\c2ccc(-c3nc4ccccc4s3)o2)SC1=S	?	?	23µM*	19	?	?
